# Laboratory results taken from article PMC4336329 (PLoS ONE, 2015).
# Among all 310,000 compounds or so, about 14,000 (4.5%) showed an effect of 50% or more. The effect is printed as a negative number. For the sample, strong results were picked, then their nearest neighbours and some compounds at random.
# Target: human ether-à-go-go-related gene (hERG) potassium channel (human, UniProt Q12809)
# Assay: primary screen, population patch clamp on CHO cells stably expressing hERG; higher = less effect of the substance
# 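Note: peak tail current of the secondary pulse compared with the same well before compound.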
# Chain of human ether-à-go-go-related gene (hERG) potassium channel (Q12809 whole entry, looked up): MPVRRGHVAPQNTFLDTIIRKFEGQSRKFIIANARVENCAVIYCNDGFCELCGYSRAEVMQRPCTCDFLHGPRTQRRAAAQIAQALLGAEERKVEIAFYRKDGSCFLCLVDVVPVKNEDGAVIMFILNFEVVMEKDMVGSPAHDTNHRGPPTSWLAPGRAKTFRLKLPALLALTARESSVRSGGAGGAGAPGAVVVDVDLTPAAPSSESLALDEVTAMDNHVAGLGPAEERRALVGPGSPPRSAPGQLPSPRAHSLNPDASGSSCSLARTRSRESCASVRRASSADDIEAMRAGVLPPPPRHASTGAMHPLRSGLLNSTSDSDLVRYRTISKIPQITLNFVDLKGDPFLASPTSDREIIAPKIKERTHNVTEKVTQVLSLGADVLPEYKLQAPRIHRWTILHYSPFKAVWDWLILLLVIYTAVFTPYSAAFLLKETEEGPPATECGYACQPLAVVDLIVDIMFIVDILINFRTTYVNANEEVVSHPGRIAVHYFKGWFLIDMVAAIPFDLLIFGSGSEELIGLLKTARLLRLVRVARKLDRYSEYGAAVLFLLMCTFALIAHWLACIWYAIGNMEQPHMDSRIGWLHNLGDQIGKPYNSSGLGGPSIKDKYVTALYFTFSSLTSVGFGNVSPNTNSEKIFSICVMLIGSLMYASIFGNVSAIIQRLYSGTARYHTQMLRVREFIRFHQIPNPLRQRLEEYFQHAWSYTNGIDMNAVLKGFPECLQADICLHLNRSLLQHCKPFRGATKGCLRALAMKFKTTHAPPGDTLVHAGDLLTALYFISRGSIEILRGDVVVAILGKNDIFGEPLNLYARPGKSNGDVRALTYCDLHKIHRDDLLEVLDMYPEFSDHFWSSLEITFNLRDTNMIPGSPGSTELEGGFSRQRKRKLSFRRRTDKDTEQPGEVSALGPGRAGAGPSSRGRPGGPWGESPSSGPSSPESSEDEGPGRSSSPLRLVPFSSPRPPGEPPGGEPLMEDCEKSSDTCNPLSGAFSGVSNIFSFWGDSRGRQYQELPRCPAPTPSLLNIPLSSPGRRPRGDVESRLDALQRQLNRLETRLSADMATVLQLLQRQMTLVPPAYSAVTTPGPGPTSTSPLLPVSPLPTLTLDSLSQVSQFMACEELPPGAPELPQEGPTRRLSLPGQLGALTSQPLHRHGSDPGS
row,Compound,"hERG current change (%, negative = inhibition) at 10uM"
1,CCN(CC)CCNC(=O)C(C)c1nn(CC)c(=O)c2ccccc12.Cl (centres unmarked),7.49%
2,CN(C)CCNc1oc(COc2cccc(Cl)c2)nc1C#N,-16.1%
3,COc1ccc(Nc2nc(N)nc(CN3CCN(c4ccc(F)cc4)CC3)n2)cc1,-69.5%
4,CCNc1nc(Oc2ccc(=O)[nH]n2)nc(SC)n1,8.57%
5,Fc1ccccc1CNc1ccc(Cl)c(Cl)c1,9.9%
6,S=c1[nH]nc(-c2cccc(Br)c2)o1,19.6%
7,COc1ccc(-c2csc(NC(C)=O)n2)cc1OC,5.13%
8,COc1ccc(N(CC(O)Cn2c(C)nc3ccccc32)S(=O)(=O)c2ccccc2)cc1 (centres unmarked),4.8%
9,CN(Cc1cccs1)c1ncnc2sccc12,-28.8%
10,COc1ccc(N(CC(O)Cn2cnc3ccccc32)S(=O)(=O)c2ccc(C)cc2)cc1 (centres unmarked),-58%
11,O=C(O)C1CCN(C(=O)Cc2ccccc2)CC1,6.27%
12,COc1ccc(CN2CCC(Cc3ccccc3)CC2)cc1OC.O=C(O)C(=O)O,-70.3%
13,COCCCNC(=O)CSc1nc2ccccc2c(=O)n1CCCN1CCCCC1,2.04%
14,COc1cccc(-c2cc(=O)[nH][nH]2)c1,18%
15,COc1ccc(CCNC(=O)C(=O)NCc2cccs2)cc1OC,8.95%
16,Cc1ccc(OCC(=O)N/N=C/C=C/c2ccco2)cc1,-45.9%
17,O=C(NCCO)C(=O)NCC1OCCCN1S(=O)(=O)c1cc(F)ccc1F (centres unmarked),13.6%
18,CCOC(=O)c1cc(-c2cc(OC)c(OC)c(OC)c2)nc2c1c(=O)[nH]c(=O)n2Cc1ccccc1,1.34%
19,COc1ccc(/C=C/CN2CCC(n3nccc3NC(=O)C3CC3)CC2)cc1,-72.7%
20,CC(C)(C)c1ccc(O)c(N)c1,8.01%
21,COc1ccc(CN(C)CC(=O)Nc2ccc(N3CCOCC3)cc2)cc1OC,-7.84%

row,Compound,"hERG current change (%, negative = inhibition) at 10uM"
1,Cc1ccc(C2=C/C(=C\c3cccnc3)C(=O)O2)cc1,30.8%
2,COc1ccc(N2C(=O)CC(N3CCN(C4CCc5ccccc5C4)CC3)C2=O)cc1 (centres unmarked),-61.7%
3,CCOc1ccc(NC(=O)[C@@H](NC(=O)c2ccccc2)[C@@H](C)CC)cc1,2.26%
4,Cc1ccc(S(=O)(=O)N2CCN(C(=O)c3ccco3)CC2)cc1C,-4.01%
5,Cc1cc(NC(=O)c2ccc(N(C)S(=O)(=O)c3ccccc3)cc2)no1,-11.5%
6,CCOC(=O)Cc1csc(SCC(=O)c2c(N)n(CC(C)C)c(=O)n(C)c2=O)n1,-2.23%
7,O=[N+]([O-])c1ccc(O)c(/C=N/n2cnc3ccccc32)c1,19.2%
8,CCOc1cccc(=O)c2c(C)n(C)c(C)c12,-4.1%
9,COc1ccc(Nc2nc(N)nc(CN3CCC(Cc4ccccc4)CC3)n2)cc1,-79%
10,NC(=O)C1=C[C@H](C2CCCCC2)C[C@H](OCc2ccc(CO)cc2)O1,2.51%
11,CC(C)CN1C(=O)c2ccc(C(=O)Nc3ccccn3)cc2C1=O,-14.7%
12,CCn1c(=O)c(C(=O)CN2CC(C)OC(C)C2)c(N)n(Cc2ccccc2)c1=O (centres unmarked),-32.6%
13,CN(C)CCCOc1ccc(C(C)(C)c2ccccc2)cc1.O=C(O)C(=O)O,-16.5%
14,COCc1nc2ccccc2n1CCc1ccccc1,-33.6%
15,CCOC(=O)C1(Cc2cccc(F)c2)CCN(C(=O)C2CCCO2)CC1 (centres unmarked),10.2%
16,O=C1COc2ccc(C(=O)COC(=O)CNC(=O)c3ccccc3)cc2N1,-4.81%
17,CCOC(=O)c1c(C)oc2ccc(O)c(CN3CCCCC3)c12,-37.4%
18,FC(F)(F)c1cccc(NCc2n[nH]c(=S)n2C2CCCCC2)c1,41.2%
19,CCCNC(=O)c1cc(C)no1,12.6%
20,Cc1ccc(-c2noc(CN(C(=O)CCCCCN3C(=O)c4ccccc4C3=O)C(C)C)n2)cc1,-15.3%
21,COc1ccc(CCN=C2SCC(=O)N2C)cc1OC,-4.8%

row,Compound,"hERG current change (%, negative = inhibition) at 10uM"
1,O=C(Cn1ncc2c3ccccc3n(Cc3ccccc3)c2c1=O)NCCN1CCOCC1,-57%
2,COc1ccc(CCNC(=O)Cc2cc(=O)[nH]c(=O)[nH]2)cc1OC,-9.44%
3,O=C(c1cc(-c2ccc(F)cc2)nc2ccccc12)N1CCN(C2CCS(=O)(=O)C2)CC1 (centres unmarked),-69%
4,Cc1ccc(NC(=O)CCC(=O)N2CCOCC2)nc1,13%
5,CCN1CCCC(CO)(Cc2ccccc2)C1 (centres unmarked),13.3%
6,CCOc1ccc(C(=O)OCCN(C)C)cc1.Cl,-10.3%
7,N#Cc1ccc(CN2CCN(CC(=O)Nc3ccccc3C(=O)NC3CC3)CC2)cc1,-77.9%
8,CC(C)(C)C(=O)N1c2ccccc2CCc2ccccc21,-0.0543%
9,O=C(CSc1nnc(-c2ccc(Cl)cc2)n1Cc1ccco1)NCc1ccc2c(c1)OCO2,-75.3%
10,O=C(NC(CO)Cc1ccccc1)c1ccccc1 (centres unmarked),-10.5%
11,CC(=O)Nc1ccc(OC(=O)Oc2ccc(NC(C)=O)cc2)cc1,0.315%
12,CN1CCN(c2ccc(Cl)cc2NC(=O)/C=C/c2cccc(F)c2)CC1,-69.9%
13,O=S(=O)(c1ccc(OCC(O)CN2CCN(c3ccccc3O)CC2)cc1)N1CCOCC1 (centres unmarked),-6.91%
14,CN(C)CCCOC(=O)c1sc2ccccc2c1Cl.Cl,-50.2%
15,Cc1cccc(N2CCN(S(=O)(=O)c3ccc4c(c3)CCC(=O)N4)CC2C)c1 (centres unmarked),-8.91%
16,COc1ccc(NC(=S)N(CCCN2CCOCC2)Cc2ccccn2)cc1,-14.4%
17,Fc1ccc2c(c1)C1C=CCC1C(c1cc3c(cc1Br)OCO3)N2 (centres unmarked),4.83%
18,Cc1cccc(CN2CCN(Cc3ccc(Cl)cc3)CC2)c1.O=C(O)C(=O)O,-40%
19,CCOc1ccc(CSC2=NCCN2)cc1[N+](=O)[O-].Cl,-83.5%
20,Cc1noc(C)c1COC(=O)CCN1c2ccccc2Sc2ccccc21,7.54%
21,CCN(CC)S(=O)(=O)c1ccc(Oc2ccc(S(=O)(=O)N(CC)CC)cc2)cc1,-22.7%

row,Compound,"hERG current change (%, negative = inhibition) at 10uM"
1,COc1ccc(CCC(C)NCCc2ccccc2)cc1 (centres unmarked),-29.6%
2,O=C(NC1CCN(Cc2ccccc2)CC1)c1c(F)cccc1F,-24.4%
3,COc1cc(CCCN2C(=S)NC[C@@H]2CC2CCCCC2)cc(OC)c1OC,-1.89%
4,Cn1c(=O)c2c(nc(CN3CCc4ccccc4C3)n2Cc2ccccc2)n(C)c1=O,-17.5%
5,CN1C(=O)C(CC(=O)Nc2ccc(F)cc2)N(CCCc2ccccc2)C1=S (centres unmarked),0.0595%
6,Nc1nc2c(ncn2C2C[C@H](O)[C@@H](CO)O2)c(=O)[nH]1 (some centres unmarked),14.4%
7,CS(=O)(=O)N1CCN(c2ccccc2NC(=O)c2cc3ccccc3o2)CC1,7.78%
8,Cn1c(NC(=O)C[n+]2cc(-c3ccc(F)cc3)n3c2CCC3)cc(=O)n(C)c1=O.[Cl-],1.04%
9,O=C(COC(=O)CCc1nc2ccccc2s1)NC(=O)NCc1ccco1,-11.4%
10,COc1ccccc1CN1CC(C(=O)N2CCOCC2)CCC1=O (centres unmarked),-14.6%
11,CN(C)S(=O)(=O)c1ccc(NC(=S)NC(=O)C2CCC2)cc1,10.3%
12,CC1CCN(CCOCCSc2ccc(Cl)cc2)CC1.O=C(O)C(=O)O,-72.1%
13,COc1cc(CC(=O)NNC(=O)c2cc(C)oc2C)cc(OC)c1OC,24.1%
14,C/C(CC(=O)Nc1cc(C)ccn1)=N\NC(=O)C(=O)NC(C)C,12.5%
15,CC1CCN(CCCNC(=O)C2CCC(CNS(=O)(=O)c3ccccc3)CC2)CC1 (centres unmarked),5.02%
16,COc1ccc(Cl)cc1N(CC(=O)NC1CC2CCC1C2)S(=O)(=O)c1ccccc1 (centres unmarked),-31.5%
17,CC(=O)c1cc2c(C)cc(=O)oc2cc1O,1.77%
18,COc1cc(OC)c2nc(C)c3c(c2c1)N(c1ccc(O)cc1)CC3,-72.1%
19,CN(C)CCCNc1ccc(-c2cc(Nc3cccc(Cl)c3)ncn2)cn1,-58.4%
20,COc1ccc(NC(=O)CSc2nc3ccccc3c(=O)n2C)cc1,4.53%
